Reference: publication PMC11062922 (Nature Chemical Biology, 2023)

Assays:
Design in all cases: species or system human, MV4-11 + K-562 + COLO205 + SK-N-BE2 + OVCAR-8
Details in all cases: read-out: apparent Kd; compound concentrations:100 nM and 1000 nM (sheet 'Samples'); n = 1
ADCK1 = system: ADCK1
AKT1 = system: AKT1
ATR = system: ATR
AURKA = system: AURKA
BTK = system: BTK
CDK9 = system: CDK9
CLK1 = system: CLK1
CLK4 = system: CLK4
CSNK1A1 = system: CSNK1A1
CSNK1E = system: CSNK1E
CSNK1G1 = system: CSNK1G1
CSNK1G3 = system: CSNK1G3
DDX3X;DDX3Y = system: DDX3X;DDX3Y
EPHB3 = system: EPHB3
GRK6 = system: GRK6
HSP90B1 = system: HSP90B1
LYN = system: LYN
MAP2K1 = system: MAP2K1
MAP2K2 = system: MAP2K2
MAPK1 = system: MAPK1
MAPK3 = system: MAPK3
MCM5 = system: MCM5
MET = system: MET
OPA1 = system: OPA1
PHKG2 = system: PHKG2
PI4KA = system: PI4KA
PI4KB = system: PI4KB
PIK3CA = system: PIK3CA
PIK3CB = system: PIK3CB
PIM1 = system: PIM1
PIM3 = system: PIM3
PRKACA = system: PRKACA
PRKDC = system: PRKDC
RAB14 = system: RAB14
RAB5C = system: RAB5C
RPS6KA3 = system: RPS6KA3
RPS6KA6 = system: RPS6KA6
SKIV2L2 = system: SKIV2L2
SLC25A5 = system: SLC25A5
T10 = system: T1, T10
T1 construct: gene NAT10

TBK1 = system: TBK1
TEC = system: TEC
ULK3 = system: ULK3
VDAC3 = system: VDAC3

SMILES: Cc1cnc(Nc2ccc(F)cc2Cl)nc1-c1c[nH]c(C(=O)N[C@H](CO)c2cccc(Cl)c2)c1 [Vertex11e]
- potency estimated from few doses (ADCK1): 1210 nM
- potency estimated from few doses (AKT1): 1200 nM
- potency estimated from few doses (ATR): 890 nM
- potency estimated from few doses (AURKA): 745 nM
- potency estimated from few doses (BTK): 880 nM
- potency estimated from few doses (CDK9): 1810 nM
- potency estimated from few doses (CLK1): 1150 nM
- potency estimated from few doses (CLK4): 1250 nM
- potency estimated from few doses (CSNK1A1): 969 nM
- potency estimated from few doses (CSNK1E): 1220 nM
- potency estimated from few doses (CSNK1G1): 2060 nM
- potency estimated from few doses (CSNK1G3): 1230 nM
- potency estimated from few doses (DDX3X;DDX3Y): 1220 nM
- potency estimated from few doses (EPHB3): 2330 nM
- potency estimated from few doses (GRK6): 1290 nM
- potency estimated from few doses (HSP90B1): 1070 nM
- potency estimated from few doses (LYN): 1320 nM
- potency estimated from few doses (MAP2K1): 1350 nM
- potency estimated from few doses (MAP2K2): 1430 nM
- potency estimated from few doses (MAPK1): 44.9 nM
- potency estimated from few doses (MAPK3): 77.8 nM
- potency estimated from few doses (MCM5): 1270 nM
- potency estimated from few doses (MET): 2320 nM
- potency estimated from few doses (OPA1): 802 nM
- potency estimated from few doses (PHKG2): 2480 nM
- potency estimated from few doses (PI4KA): 1380 nM
- potency estimated from few doses (PI4KB): 59.2 nM
- potency estimated from few doses (PIK3CA): 142 nM
- potency estimated from few doses (PIK3CB): 851 nM
- potency estimated from few doses (PIM1): 939 nM
- potency estimated from few doses (PIM3): 340 nM
- potency estimated from few doses (PRKACA): 1860 nM
- potency estimated from few doses (PRKDC): 723 nM
- potency estimated from few doses (RAB14): 655 nM
- potency estimated from few doses (RAB5C): 1330 nM
- potency estimated from few doses (RPS6KA3): 1540 nM
- potency estimated from few doses (RPS6KA6): 628 nM
- potency estimated from few doses (SKIV2L2): 1590 nM
- potency estimated from few doses (SLC25A5): 1450 nM
- potency estimated from few doses (T10): 952 nM
- potency estimated from few doses (TBK1): 1290 nM
- potency estimated from few doses (TEC): 1320 nM
- potency estimated from few doses (ULK3): 1530 nM
- potency estimated from few doses (VDAC3): 1380 nM
